Sampled rows, rich in hits. Any-hit rate of the full collection: about 1.1%.
E-sel TNF inh = blocks E-selectin expression induced by TNF alpha; HUVEC TNFa-induced E-selectin immunofluorescence, high content; inhibition, % at 2 µM; 120,000 tested, 0.71% active;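 active = inhibition above the batch mean plus 3 SD, and confirmed as a hit on visual image review, cut at about 43% in these data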;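 note: 0% = TNF-stimulated DMSO wells and 100% = unstimulated control wells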
VCAM1 TNFa inh = reduces TNF alpha induced VCAM1 expression in HUVEC; HUVEC TNFa-induced VCAM-1 immunofluorescence, high-content imaging; inhibition, % at 2 µM; 95,000 tested, 0.48% active; AID 802;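 active = inhibition above the batch mean plus 3 SD, with images confirmed as a hit by eye, cut at about 37% in these data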;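 note: 0% = TNF-stimulated DMSO wells and 100% = unstimulated control wells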
HUVEC tox TNFa = HUVEC cytotoxicity counter-screen, TNF alpha stimulated. 93,000 tested, 0.17% active. AID 848. HUVEC TNFalpha-stimulated, Hoechst cell count, imaging. cell count reduction, % at 2 µM;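 active = cell count reduction exceeding the screen mean by over 5 SD, scaled to untreated wells per plate, cut at about 78% in these data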;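 note: cells counted after 24 h of TNF alpha exposure following the 1 h pretreatment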
F-actin modifier = alters cytoskeleton assembly in HUVEC cells; HUVEC TNFa F-actin phalloidin imaging, high content; inhibition, % at 2 µM; 91,000 tested, 0.18% active; AID 836;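 active = inhibition above the batch mean plus 3 SD and confirmed as a hit by visual image inspection, cut at about 30% in these data, passing the limit was not always enough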
Numbers without * were called inactive.

For COC(=O)CN(c1ccc(F)cc1)S(=O)(=O)c1ccc2c(c1)OCCO2 the results were E-sel TNF inh -1.4, VCAM1 TNFa inh 28.6, HUVEC tox TNFa 2.5 and F-actin modifier 96.3*.
Cc1cc2c(c(=O)n1C)C(Cc1ccccc1)C(C#N)=C(N)O2 (centres undefined) was read as E-sel TNF inh -12.8, VCAM1 TNFa inh -1.5, HUVEC tox TNFa -9.7 and F-actin modifier -13.0.
`C=CCn1c(SCC(=O)OC)nc2sc3c(c2c1=O)CCN(C)C3` gave E-sel TNF inh -35.8, VCAM1 TNFa inh 14.6, HUVEC tox TNFa 12.5 and F-actin modifier -24.1.
Screening COC(=O)CN1C(=S)N(c2ccc(Cl)cc2)C(=O)C1CC(=O)Nc1ccc(F)cc1 (centres undefined) returned E-sel TNF inh 17.2.
For Cc1c(NC(=O)CN2CC(C)OC(C)C2)c(=O)n(-c2ccccc2)n1C (centres undefined) the results were E-sel TNF inh 66.0*, VCAM1 TNFa inh 16.0, HUVEC tox TNFa 2.5 and F-actin modifier 8.9.
Screening CCCN(CC(=O)Nc1cc(Cl)ccc1Cl)C(=O)/C=C/c1ccco1 returned E-sel TNF inh -4.5.
CC(C)C(C(=O)O)N1CCS(=O)(=O)CC1 (centres undefined) was read as E-sel TNF inh 79.8*.
O=C(N/N=C/c1ccc(C(F)(F)F)cc1)c1ccc(O)cc1 was read as E-sel TNF inh 78.1*.
Screening C=C(C)C(=O)Nc1ccc(OC(F)(F)C(F)F)c(NC(=O)C(=C)C)c1 returned E-sel TNF inh -26.4, VCAM1 TNFa inh -6.9, HUVEC tox TNFa 8.6 and F-actin modifier -41.0.
Screening COc1ccccc1Cc1nc(-c2ccncc2)no1 returned E-sel TNF inh 77.3*.
For COC(=O)c1sccc1NC(=O)c1ccc(C)s1 the results were E-sel TNF inh -40.7, VCAM1 TNFa inh 29.9, HUVEC tox TNFa -16.0 and F-actin modifier 2.0.
CC(C)c1ccc(NC(=O)Nc2cc3sccc3n2C)cc1 was read as VCAM1 TNFa inh 17.7, HUVEC tox TNFa -4.9 and F-actin modifier 5.0.
CCOc1ccc2[nH]c(=O)c(CN(CCO)C(=O)c3ccccc3F)cc2c1 was read as E-sel TNF inh -11.4, VCAM1 TNFa inh -15.0, HUVEC tox TNFa -44.3 and F-actin modifier -3.8.
Screening OC(CNCCC(c1ccccc1)c1ccccc1)COc1ccccc1 (centres undefined) returned E-sel TNF inh -9.8.
COC(=O)c1ccc(CSc2nnc(-c3ccncc3)n2Cc2ccccc2)o1 was read as E-sel TNF inh 8.4, VCAM1 TNFa inh -9.1, HUVEC tox TNFa 0.0 and F-actin modifier 75.6*.
`COc1ccc(OC)c(-c2cc(C(=O)Nc3c(C)nn(Cc4ccc(Cl)cc4)c3C)no2)c1` gave VCAM1 TNFa inh -11.2, HUVEC tox TNFa 7.3 and F-actin modifier 8.3.
For COc1ccccc1N1CCN(S(=O)(=O)c2cc(C)sc2C)CC1 the results were E-sel TNF inh -12.7, VCAM1 TNFa inh 7.5, HUVEC tox TNFa -18.5 and F-actin modifier 11.5.
For Cc1ccccc1N1CCN(C2=NC(=O)/C(=C/c3cn[nH]c3-c3ccccc3)S2)CC1 the results were E-sel TNF inh 11.3.
`C=CCn1c(SC(C)C#N)nc2sc(CC)cc2c1=O` (centres undefined) gave E-sel TNF inh -22.9.
`Nc1sccc1C(=O)c1ccc(Cl)cc1` gave E-sel TNF inh -2.0, VCAM1 TNFa inh 91.8*, HUVEC tox TNFa -61.5 and F-actin modifier 30.0.
O=C(c1ccc([N+](=O)[O-])cc1)N(Cc1ccc(Cl)cc1)N1C(=O)CCCC1=O was read as E-sel TNF inh 21.5, VCAM1 TNFa inh 46.3*, HUVEC tox TNFa 3.2 and F-actin modifier 8.6.
Screening O=C(NCc1ccccc1)N1CCN(c2ccc(Cl)c(Cl)c2)CC1 returned E-sel TNF inh 71.1*, VCAM1 TNFa inh 4.3, HUVEC tox TNFa -12.8 and F-actin modifier -29.4.
`COc1ccc(OC)c(/C(O)=C/C(=O)C(=O)Nc2ccccc2OC)c1` gave E-sel TNF inh -16.3, VCAM1 TNFa inh -3.2, HUVEC tox TNFa -9.8 and F-actin modifier -8.5.
Screening CCCn1nnc(NC(=O)c2cccc(OCC(C)C)c2)n1 returned E-sel TNF inh 93.4*.
For O=c1c2ccccc2n2c(-c3cccc(F)c3)nnc2n1Cc1ccccc1 the results were E-sel TNF inh 73.7*.
For CCC(=O)NCC(c1ccco1)N1CCN(c2ccc(OC)cc2)CC1 (centres undefined) the results were E-sel TNF inh 39.3.
Screening CCS(=O)(=O)NCC(c1ccco1)N1CCN(c2ccccc2)CC1 (centres undefined) returned E-sel TNF inh 70.4*.
`O=C(c1ccco1)N1CCN(C(=O)N2c3ccccc3Sc3ccccc32)CC1` gave E-sel TNF inh -5.8, VCAM1 TNFa inh 82.7*, HUVEC tox TNFa 72.8 and F-actin modifier -7.8.
O=C(Cn1ncc2c(=O)oc3ccccc3c21)N1CCc2ccccc2C1 was read as E-sel TNF inh 90.5*.
CCCCc1ccc(-c2nc(NC(=O)C3C4CCC(O4)C3C(=O)O)sc2C)cc1 (centres undefined) was read as E-sel TNF inh 27.9, VCAM1 TNFa inh -13.0, HUVEC tox TNFa -7.5 and F-actin modifier -1.1.
For CC(=O)Nc1ccc(S(=O)(=O)Nc2nc(C)cc(-n3nc(C)cc3C)n2)cc1 the results were E-sel TNF inh -4.8.
For NC(=O)Nc1ccc(C(=O)OCC(=O)Nc2ccc([N+](=O)[O-])cc2C(F)(F)F)cc1 the results were E-sel TNF inh -14.2.
COc1cccc(C(=O)Nc2c(C)n[nH]c2C)c1 was read as VCAM1 TNFa inh 8.2, HUVEC tox TNFa 0.8 and F-actin modifier 0.2.
For COc1ccc(CCNC(=O)C(=O)NCc2ccccn2)cc1 the results were E-sel TNF inh -15.2.
`COc1cccc(CNC(=O)CN2CCC(c3nc4ccc(C)cc4[nH]3)CC2)c1` gave E-sel TNF inh 5.1.
For COc1ccc(NC(=O)c2cc(-c3ccc(OC)c(OC)c3)on2)cc1OC the results were E-sel TNF inh 80.0*, VCAM1 TNFa inh 2.8, HUVEC tox TNFa -11.9 and F-actin modifier 19.7.
`CCC(=O)N1CCc2cc(Br)cc(S(=O)(=O)NCc3ccco3)c21` gave E-sel TNF inh 78.9*.
O=C(O)/C=C/c1ccc2ccccc2n1 was read as E-sel TNF inh 85.0*, VCAM1 TNFa inh 3.4, HUVEC tox TNFa -5.9 and F-actin modifier -5.2.
`Cn1c(=O)[nH]c(=O)c2c1nc(CN1CCN(Cc3ccccc3)CC1)n2CC(N)=O` gave E-sel TNF inh 49.9*.
`O=C(c1ccco1)N1N=C2CCCCCC2C1(O)C(F)(F)F` (centres undefined) gave E-sel TNF inh -0.2.
For O=C(Cn1ncc2c(=O)oc3ccccc3c21)N1CCC(N2CCCCC2)CC1 the results were E-sel TNF inh -2.8.
Screening Cc1cccc(N(CC(=O)N/N=C/c2ccc(OCC(=O)NCc3ccco3)cc2)S(C)(=O)=O)c1C returned E-sel TNF inh -2.6, VCAM1 TNFa inh 78.4*, HUVEC tox TNFa 44.0 and F-actin modifier -0.2.
O=C(COC(=O)C1(c2ccccc2F)CCCC1)NC1CCS(=O)(=O)C1 (centres undefined) was read as E-sel TNF inh 6.8, VCAM1 TNFa inh 95.3*, HUVEC tox TNFa 0.7 and F-actin modifier 2.3.
Cc1n(-c2ccccc2)c2ccc(Cl)cc2[n+]1CCO was read as E-sel TNF inh -20.6.

Source: PubChem BioAssay
